Data taken from PubChem BioAssay AID1159580 (chemical genetic matrix, 2015).
“And” between values parts separate entries of the source, which are not always exact repeats. Identical values can stand only once. About 2,000 (36%) of roughly 5,500 compounds were called active. Not shown: some 18% with an inconclusive outcome. Cut-off read from the data, not from the text of the source: active = normalized growth mostly below about 0.91 (no sharp cut-off); inconclusive = no clear call, values can overlap the other calls; inactive = mostly above about 0.92. The list shows a part of the results.

Assay: chemical genetic growth profiling, strain panel (AID 1159580);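 note: tested at 20 µM; growth read once vehicle control cultures reached saturation at 30 °C; 1 = growth at the plate median or of vehicle wells; lower values mean less growth of the strain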
Details: S. cerevisiae deletion strains, growth OD

Measured: normalized growth

O=C(O)CCCc1ccc(N(CCCl)CCCl)cc1
inactive: locus YAL021C, strain ccr4, hits give low values 0.929 | locus YAL026C, strain drs2, hits give low values 0.965 | locus YAL030W, strain snc1, hits give low values 0.971 | locus YAL040C, strain CLN3, hits give low values 1.1 | locus YBL061C, strain skt5, hits give low values 0.985 | locus YBR009C, strain hhf1, hits give low values 1 | locus YBR021W, strain FUR4, hits give low values 1.01 | locus YBR023C, strain chs3, hits give low values 0.957 | locus YBR171W, strain sec66, hits give low values 0.983 | locus YBR229C, strain ROT2, hits give low values 0.95 | locus YBR231C, strain swc5, hits give low values 0.997 | locus YBR279W, strain paf1, hits give low values 0.955 | locus YCL011C, strain gbp2, hits give low values 0.959 | locus YCL016C, strain dcc1, hits give low values 0.931 | locus YCL029C, strain bik1, hits give low values 0.989 | locus YCL061C, strain MRC1, hits give low values 0.986 | locus YCL069W, strain vba3, hits give low values 0.977 | locus YCR088W, strain abp1, hits give low values 0.984 | locus YDL005C, strain med2, hits give low values 0.997 | locus YDL035C, strain GPR1, hits give low values 0.974 | locus YDL040C, strain nat1, hits give low values 0.979 | locus YDL074C, strain BRE1, hits give low values 1 | locus YDL101C, strain DUN1, hits give low values 0.986 | locus YDL185W, strain tfp1, hits give low values 0.973 | locus YDL192W, strain arf1, hits give low values 0.984 | locus YDR001C, strain nth1, hits give low values 0.973 | locus YDR069C, strain doa4, hits give low values 0.955 | locus YDR101C, strain arx1, hits give low values 0.991 | locus YDR137W, strain rgp1, hits give low values 0.943 | locus YDR150W, strain NUM1, hits give low values 0.989 | locus YDR159W, strain sac3, hits give low values 1.01 | locus YDR162C, strain NBP2, hits give low values 0.947 | locus YDR195W, strain ref2 0.959 | locus YDR297W, strain sur2, hits give low values 0.986 | locus YDR318W, strain mcm21, hits give low values 0.999 | locus YDR334W, strain swr1, hits give low values 0.969 | locus YDR335W, strain msn5, hits give low values 0.967 | locus YDR363W, strain ESC2, hits give low values 1 | locus YDR388W, hits give low values 0.985 | locus YDR392W, strain spt3, hits give low values 0.881 | locus YDR502C, strain sam2, hits give low values 1 | locus YEL003W, strain gim4, hits give low values 0.988 | locus YEL037C, strain rad23, hits give low values 0.97 | locus YEL061C, strain CIN8 (second series), hits give low values 0.966 | locus YEL061C, strain CIN8, hits give low values 0.991 | locus YER002W, strain NOP16, hits give low values 1.02 | locus YER015W, strain faa2, hits give low values 0.973 | locus YER016W, strain bim1, hits give low values 0.986 | locus YER110C, hits give low values 0.983 | locus YER111C, strain swi4, hits give low values 0.978 | locus YER155C, strain BEM2 (second series), hits give low values 1.01 | locus YER155C, strain BEM2, hits give low values 0.991 | locus YER167W, strain BCK2, hits give low values 0.99 | locus YFR010W, strain ubp6, hits give low values 1 | locus YGL078C, strain dbp3, hits give low values 0.952 | locus YGL086W, strain mad1, hits give low values 0.932 | locus YGL167C, strain pmr1, hits give low values 0.978 | locus YGL173C, strain kem1, hits give low values 0.999 | locus YGL227W, strain vid30, hits give low values 0.955 | locus YGL240W, strain doc1, hits give low values 0.97 | locus YGL248W, strain PDE1, hits give low values 1 | locus YGL253W, strain hxk2, hits give low values 0.925 | locus YGR135W, strain pre9, hits give low values 1.04 | locus YGR252W, strain gcn5, hits give low values 1.07 | locus YHR013C, strain ard1, hits give low values 0.956 | locus YHR027C, strain rpn1, hits give low values 0.977 | locus YHR030C, strain SLT2, hits give low values 0.982 and 0.856 | locus YHR079C, strain IRE1 (second series), hits give low values 0.996 | locus YHR079C, strain IRE1, hits give low values 0.876 | locus YHR094C, strain hxt1, hits give low values 0.983 | locus YHR129C, strain ARP1, hits give low values 0.988 | locus YHR142W, strain chs7, hits give low values 0.949 | locus YHR200W, strain rpn10, hits give low values 0.981 | locus YIL066C, strain RNR3, hits give low values 0.967 | locus YIL073C, strain SPO22, hits give low values 1.02 | locus YIL125W, strain kgd1, hits give low values 0.95 | locus YIR030C, strain dcg1, hits give low values 0.983 | locus YJL092W, strain hpr5, hits give low values 0.967 | locus YJL095W, strain BCK1 (second series), hits give low values 0.974 | locus YJL095W, strain BCK1, hits give low values 1.06 and 0.888 | locus YJL115W, strain asf1, hits give low values 0.952 | locus YJL129C, strain trk1, hits give low values 0.927 | locus YJL134W, strain LCB3, hits give low values 0.983 | locus YJL154C, strain vps35, hits give low values 0.972 | locus YJL164C, strain tpk1, hits give low values 0.988 | locus YJL166W, strain qcr8, hits give low values 1 | locus YJL168C, strain set2, hits give low values 0.984 | locus YJL187C, strain SWE1 (second series), hits give low values 1 | locus YJR043C, strain POL32, hits give low values 0.963 | locus YJR066W, strain TOR1, hits give low values 0.967 | locus YJR075W, strain HOC1, hits give low values 1.02 and 0.993
